Compound activity: PubChem BioAssay, National Center for Advancing Translational Sciences (NCATS)
HT1080-NT tox = kills 2HG-producing HT-1080-NT fibrosarcoma cells; HT-1080-NT fibrosarcoma viability, CellTiter-Glo ATP luminescence, 48 h; Potency, µM (top dose mostly 46.1 µM), usual class: cytotoxic; actives 1.6% (n = 360,000);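 further: NT is the 2HG producing partner of a matched IDH1 knockdown line; nearly all actives have a fitted effect of over 55% in size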
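Viability by CellTiter-Glo luminescence after 48 h compound exposure at 37C of HT-1080-NT cells (750/well, RPMI, 5% FBS). % activity scaled between DMSO wells and medium-only wells, then curve-fitted and categorized by curve class.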
HepG2 viability = kills HepG2 cells in TGF-b inhibitor counter-screen. HepG2 CAGA-GFP viability, ATP luminescence, 18 h. actives 0.76% (n = 410,000). Potency, µM (series often up to 46.1 µM), most hits filed as cytotoxic
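CellTiter-Glo luminescence gave cytotoxicity after 18 hours at 37 degrees C. The cells were HepG2 CAGA-GFP in 1% FBS DMEM, stimulated with 500 pg/mL TGF-beta after compound addition. %Activity was normalised to no-cell wells (complete cell-killing) and DMSO (no toxicity), and curves were fitted and classified.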
TGFb SMAD3 inh = blocks TGF-b signaling | AID 588855 | Potency, µM (top dose mostly 46.1 µM), usual class: inhibitors | actives 1.2% (n = 410,000) | HepG2 CAGA-GFP TGF-b/SMAD3 reporter, GFP fluorescence, 18 h; TGF-beta stimulated, 500 pg/mL final; further: nearly all actives have a fitted effect of over 65% in size
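HEPG2 CAGA-GFP, 1000 cells/well; 2 h settle, 37 C; cpd via pin tool; TGF-b 500 pg/mL final; 18 h, 37 C; GFP imaging ex488/em500-530; %Activity normalised to -TGF-b and +DMSO controls; CRC fit, curve class.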
TDP1 cell CPT = DT40-hTDP1 cell growth loss with CPT | actives 12% (n = 420,000) | Potency, µM (doses to about 46.2 µM), most hits filed as inhibitors | chicken DT40 Tdp1-/-;hTDP1 cells + 20 nM CPT, ATP luminescence, 48 h; further: nearly all actives have a fitted effect of over 55% in size
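Chicken DT40 Tdp1-/- cells complemented with human TDP1, 400 cells/well, exposed to compounds plus 20 nM camptothecin for at least 48 h at 37 C; viability read as ATP content by CellTiter-Glo luminescence.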
DT40 TDP1 no CPT = qHTS for Inhibitors of human tyrosyl-DNA phosphodiesterase 1 (TDP1): qHTS in cells in absence of CPT; actives 15% (n = 420,000); DT40 Tdp1-/- hTDP1 cells, no CPT, ATP luminescence, 48 h; Potency, µM (series often up to 46.2 µM), usual class: inhibitors; AID 686978, 2013; further: nearly all actives have a fitted effect of over 55% in size
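Cells were dispensed at 400 per well, compounds added by pin tool, plates incubated ≥48 hr at 37 °C, then CellTiter-Glo added for 30 min at room temperature before luminescence reading. Line: DT40 Tdp1-/- complemented with hTDP1; camptothecin omitted.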
HT1080 IDH1KD tx = kills HT-1080 cells with IDH1 knockdown; HT-1080 IDH1 knockdown viability, ATP luminescence, 48 h; AID 686971; actives 2% (n = 360,000); Potency, µM (titrated, usually from 46.1 µM), actives largely listed as cytotoxic
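% activity derives from luminescence (CellTiter-Glo), normalised to DMSO and no-cell wells. HT-1080-IDH1KD cells, 750/well, had 48 h compound exposure at 37 °C.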
Each line names hits and unclear results; the compound was inactive in the other large screens. The list is not random: actives were taken first. Their share in the collection is about 17%. The call rests on the fitted dose curve; in most records, active means well fitted curve in the direction sought with a large enough effect; inconclusive means small, poorly fitted or top-dose-only effect, or another doubt; inactive means no such curve, though single readings can be large; an effect the other way counts as inactive or inconclusive.

CCCCC1=CC2=CC(=O)C(C)(OC(=O)CC)C(=O)C2=CN1Cc1ccco1 (configuration not stated)	TDP1 cell CPT inconclusive
COc1ccc2[nH]c(=O)c(CN(c3ccccc3)S(=O)(=O)c3ccccc3)cc2c1	TDP1 cell CPT inconclusive, DT40 TDP1 no CPT 21µM
O=S(=O)(NCC(c1cccnc1)N1CCN(c2ccccc2F)CC1)c1cccs1 (configuration not stated)	TDP1 cell CPT 15µM, DT40 TDP1 no CPT inconclusive
COc1ccc2c(COC(=O)c3n[nH]c4ccccc34)cc(=O)oc2c1	TDP1 cell CPT inconclusive, DT40 TDP1 no CPT 20.6µM
Cc1cccc(C(P(=O)(c2ccccc2)c2ccccc2)P(=O)(c2ccccc2)c2ccccc2)n1	TDP1 cell CPT inconclusive, DT40 TDP1 no CPT 16µM
CC(C)=CCc1c(O)c(CC=C(C)C)c2c(c1O)C(=O)CC(c1ccc(O)cc1)O2 (configuration not stated)	HT1080-NT tox inconclusive, TGFb SMAD3 inh inconclusive, TDP1 cell CPT inconclusive, DT40 TDP1 no CPT 18µM, HT1080 IDH1KD tx inconclusive
COc1ccc(C=NNC(=O)c2ccccc2NS(=O)(=O)c2cccs2)cc1O	none
COc1ccccc1-c1nnc(NC(=O)c2ccc(S(=O)(=O)N(C)Cc3ccccc3)cc2)o1	HT1080-NT tox inconclusive, TDP1 cell CPT 13µM, DT40 TDP1 no CPT 9.2µM, HT1080 IDH1KD tx inconclusive
COc1ccc(CC(=O)Oc2ccccc2Cl)cc1S(=O)(=O)N1CCOCC1	none
CCOc1ccccc1NC(=O)C(=O)NCC(c1cccnc1)N1CCN(c2ccccc2)CC1 (configuration not stated)	TDP1 cell CPT inconclusive, DT40 TDP1 no CPT inconclusive (no result: HT1080-NT tox, HT1080 IDH1KD tx)
CCS(=O)(=O)c1ncc(N(Cc2ccco2)Cc2sccc2C)c(C(=O)Nc2cc(C)ccc2C)n1	TDP1 cell CPT inconclusive, DT40 TDP1 no CPT 20.6µM (no result: HT1080-NT tox, HT1080 IDH1KD tx)
Cc1ccc(NC(=S)c2nc3ccccc3s2)cc1	TGFb SMAD3 inh inconclusive, TDP1 cell CPT inconclusive, DT40 TDP1 no CPT inconclusive
O=C(NC1CCCCC1)C(c1ccncc1)N(C(=O)c1csnn1)c1ccccc1F (configuration not stated)	none
CCCNC(=O)N(C)C[C@H]1Oc2ncc(C#CCc3ccccc3)cc2C(=O)N([C@H](C)CO)C[C@H]1C	TDP1 cell CPT 29µM, DT40 TDP1 no CPT 10µM
CCNc1nc(NCC)n2c(SCC(=O)Nc3ccc(C)cc3Br)nnc2n1	DT40 TDP1 no CPT inconclusive
CC1(C)CC(=O)C2=C(C1)Nc1ccccc1NC2c1cc(Cl)ccc1O (configuration not stated)	TDP1 cell CPT 18µM, DT40 TDP1 no CPT 23µM
COc1c(CC=C(C)C)cc(C2CC(=O)c3c(O)cc(O)cc3O2)cc1CC=C(C)C (configuration not stated)	HT1080-NT tox inconclusive, HepG2 viability 16µM, TGFb SMAD3 inh 14µM, TDP1 cell CPT inconclusive, DT40 TDP1 no CPT inconclusive, HT1080 IDH1KD tx inconclusive
Nc1c(C(=O)Nc2ccc3c(c2)OCCO3)nnn1Cc1ccc(F)cc1	none
O=C1NC[C@H](CCCCN2CCN(Cc3ccccc3)C(=O)C2=O)N(CCC2CCCCC2)C1=O	none (no result: HepG2 viability, TGFb SMAD3 inh)
Cc1ccccc1NC(=O)c1nc(S(C)(=O)=O)ncc1N(Cc1ccco1)Cc1sccc1C	TDP1 cell CPT 16.4µM, DT40 TDP1 no CPT 20.6µM (no result: HT1080-NT tox, HT1080 IDH1KD tx)
COc1cc(/C=C(\C#N)C(=O)NCC2CCCO2)ccc1OCC(N)=O (configuration not stated)	HepG2 viability 10µM
COC(=O)c1ccc2c(c1C(=O)OC)CN(S(=O)(=O)C(C)(C)C)[C@@H]2CCO	none
O=C(CN(C(=O)c1cccc([N+](=O)[O-])c1)C1CCCCC1)Nc1ccc(Cl)c([N+](=O)[O-])c1	TGFb SMAD3 inh inconclusive, TDP1 cell CPT inconclusive, DT40 TDP1 no CPT 16µM, HT1080 IDH1KD tx inconclusive
COc1ccc(C(=O)Nc2ccc3nc(SCC(=O)N(C)c4ccccc4)sc3c2)cc1	TGFb SMAD3 inh inconclusive, TDP1 cell CPT inconclusive, DT40 TDP1 no CPT 16µM (no result: HT1080-NT tox, HT1080 IDH1KD tx)
COc1ccc(-c2noc(N3CCC(C(=O)NCc4ccc(F)cc4)CC3)n2)cc1	DT40 TDP1 no CPT inconclusive
Cc1ccc(NC(=O)c2ccccc2)cc1	none
C[C@H](CO)N1C[C@H](C)[C@@H](CN(C)CC2CCCCC2)Oc2c(NC(=O)Cc3ccccc3)cccc2C1=O	HepG2 viability 16µM, TGFb SMAD3 inh 16µM, TDP1 cell CPT 15µM, DT40 TDP1 no CPT 16µM
CN(C(=O)c1ccc(-c2ccccc2)cc1)C1CCCCC1	TDP1 cell CPT inconclusive, DT40 TDP1 no CPT inconclusive, HT1080 IDH1KD tx inconclusive
COC(=O)C(C(C)=O)C1=C/C(=N\S(=O)(=O)c2ccc(C)cc2)c2ccccc2C1=O (configuration not stated)	HT1080-NT tox inconclusive, TDP1 cell CPT 3.5µM, DT40 TDP1 no CPT 10µM, HT1080 IDH1KD tx inconclusive
CN(C(=O)c1ccc(NC(=O)Cc2cccc(NC(=O)C3CCCN(C(=O)C4CCCC4)C3)c2)cc1)C1CCCC1 (configuration not stated)	TGFb SMAD3 inh inconclusive, TDP1 cell CPT 21µM, DT40 TDP1 no CPT inconclusive
O=C1C=C(NCc2ccco2)C2(CCCCC2)O1	none
CCOC(=O)c1ccc(N2C(=O)CC(N3CCN(Cc4ccccc4)CC3)C2=O)cc1 (configuration not stated)	TGFb SMAD3 inh inconclusive
CCC(C)(C)C1CCC(=NNC(=S)Nc2cccnc2)CC1 (configuration not stated)	TDP1 cell CPT inconclusive, DT40 TDP1 no CPT inconclusive
O=C(c1cn(-c2ccccc2)nc1-c1cccs1)N1CCOCC1	none
Cc1nnc(NCc2n[nH]c(=O)c3ccccc23)c2ccccc12	HT1080-NT tox 16µM, TGFb SMAD3 inh inconclusive, TDP1 cell CPT 5.8µM, DT40 TDP1 no CPT 10µM, HT1080 IDH1KD tx 11µM
COc1ccc(CCNC(=O)c2cc(S(=O)(=O)N3CCOCC3)cn2C)cc1OC	TDP1 cell CPT inconclusive
CCCS(=O)(=O)NC(=O)C1(C)CCN(C(=O)c2ccccc2C(F)(F)F)C1 (configuration not stated)	none
CCOC(=O)C1(CCCc2ccccc2)CCN(C2CCSCC2)CC1	TDP1 cell CPT 16µM, DT40 TDP1 no CPT 13µM
COc1ccc(-n2nc(C(=O)NCC(=O)N3CCCC3)c3ccccc3c2=O)cc1Cl	DT40 TDP1 no CPT inconclusive
O=C(Nc1ccc(Cl)cc1F)C1CCN(S(=O)(=O)c2cccc3nonc23)CC1	none
